Reference: paper PMC7862700, “An all-to-all approach to the identification of sequence-specific readers for epigenetic DNA modifications on cytosine”

Tests used:
Test in all cases: DAPPL (digital affinity profiling via proximity ligation, sequencing); 10 mM Tris-HCl pH 7.5, 50 mM NaCl, 1 mM DTT, 4% glycerol, room temperature, 30 min; GST-TFs on glutathione beads, 16-mer random dsDNA library, 0.1% formaldehyde crosslink after washing; high values mean tight binding
FEV = target: T1, FEV (Homo sapiens, UniProt Q99581 1-238); settings: protein: recombinant; tags: N-terminal GST; dsDNA, one strand shown
T1 sequence: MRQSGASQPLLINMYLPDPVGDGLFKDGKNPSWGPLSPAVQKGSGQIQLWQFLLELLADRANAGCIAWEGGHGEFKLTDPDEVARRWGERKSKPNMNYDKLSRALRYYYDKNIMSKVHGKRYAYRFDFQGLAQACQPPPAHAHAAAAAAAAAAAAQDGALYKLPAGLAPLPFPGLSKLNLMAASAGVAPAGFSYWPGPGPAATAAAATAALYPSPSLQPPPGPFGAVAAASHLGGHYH
In short: (§1)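 Binding signal is given per hexamer as its read frequency for a factor divided by its frequency in the tag-only sample. GST-fused human transcription factors were expressed in yeast, captured on glutathione beads, barcoded with DNA and pooled with that sample, then incubated with 200 nmole of a 16-mer random double-stranded DNA library in Tris/NaCl/DTT/glycerol buffer for 30 min at room temperature. The pools were then washed, crosslinked, proximity-ligated, amplified by PCR and sequenced on an Illumina NextSeq500.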

ETV5 = ETV5 (Homo sapiens, UniProt P41161 1-510); settings: protein: recombinant; tags: N-terminal GST; dsDNA, one strand shown
Chain of ETV5 (P41161 whole entry): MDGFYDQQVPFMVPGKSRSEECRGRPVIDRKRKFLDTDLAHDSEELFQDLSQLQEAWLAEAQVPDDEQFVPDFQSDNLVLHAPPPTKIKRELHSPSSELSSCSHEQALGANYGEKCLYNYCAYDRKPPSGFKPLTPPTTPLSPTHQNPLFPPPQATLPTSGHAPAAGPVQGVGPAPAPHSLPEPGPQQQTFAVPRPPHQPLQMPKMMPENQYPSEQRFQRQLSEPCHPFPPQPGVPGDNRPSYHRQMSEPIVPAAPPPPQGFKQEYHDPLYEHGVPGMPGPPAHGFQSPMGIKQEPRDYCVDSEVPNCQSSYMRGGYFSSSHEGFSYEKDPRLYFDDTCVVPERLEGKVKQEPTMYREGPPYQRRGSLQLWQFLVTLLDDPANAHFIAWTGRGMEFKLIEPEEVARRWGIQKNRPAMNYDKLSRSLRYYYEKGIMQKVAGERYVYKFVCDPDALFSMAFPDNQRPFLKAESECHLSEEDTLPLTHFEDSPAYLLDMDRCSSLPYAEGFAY
In short: as §1

HSF1 = HSF1 (Homo sapiens, UniProt Q00613 1-529); settings: protein: recombinant; tags: N-terminal GST; chain copies: 3; dsDNA, one strand shown
Chain of HSF1 (Q00613 whole entry): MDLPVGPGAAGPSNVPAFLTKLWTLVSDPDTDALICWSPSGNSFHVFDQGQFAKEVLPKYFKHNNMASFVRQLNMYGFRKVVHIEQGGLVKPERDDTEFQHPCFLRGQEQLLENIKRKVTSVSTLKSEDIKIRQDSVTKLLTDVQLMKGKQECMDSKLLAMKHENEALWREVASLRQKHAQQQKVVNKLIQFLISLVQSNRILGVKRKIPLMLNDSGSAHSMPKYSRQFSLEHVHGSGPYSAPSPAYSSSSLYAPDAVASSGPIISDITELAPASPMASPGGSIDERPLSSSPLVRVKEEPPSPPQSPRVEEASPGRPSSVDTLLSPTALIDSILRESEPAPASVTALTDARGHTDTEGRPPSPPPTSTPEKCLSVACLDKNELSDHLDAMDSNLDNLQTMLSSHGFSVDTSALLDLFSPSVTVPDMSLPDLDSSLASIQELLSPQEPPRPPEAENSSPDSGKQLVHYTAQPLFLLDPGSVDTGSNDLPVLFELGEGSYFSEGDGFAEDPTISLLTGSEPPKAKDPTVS
In short: as §1

SPIC = target: T2, SPIC (Homo sapiens, UniProt Q8N5J4 1-248); settings: protein: recombinant; tags: N-terminal GST; dsDNA, one strand shown
T2 sequence: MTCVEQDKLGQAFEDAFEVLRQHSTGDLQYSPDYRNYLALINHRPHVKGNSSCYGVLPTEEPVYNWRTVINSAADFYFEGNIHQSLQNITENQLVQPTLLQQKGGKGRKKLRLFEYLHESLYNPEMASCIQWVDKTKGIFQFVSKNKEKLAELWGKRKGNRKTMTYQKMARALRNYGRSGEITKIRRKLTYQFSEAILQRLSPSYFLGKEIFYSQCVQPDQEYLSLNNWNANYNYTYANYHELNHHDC
In short: as §1

ELF4 = ELF4 (Homo sapiens, UniProt Q99607 1-663); settings: protein: recombinant; tags: N-terminal GST; dsDNA, one strand shown
Chain of ELF4 (Q99607 whole entry): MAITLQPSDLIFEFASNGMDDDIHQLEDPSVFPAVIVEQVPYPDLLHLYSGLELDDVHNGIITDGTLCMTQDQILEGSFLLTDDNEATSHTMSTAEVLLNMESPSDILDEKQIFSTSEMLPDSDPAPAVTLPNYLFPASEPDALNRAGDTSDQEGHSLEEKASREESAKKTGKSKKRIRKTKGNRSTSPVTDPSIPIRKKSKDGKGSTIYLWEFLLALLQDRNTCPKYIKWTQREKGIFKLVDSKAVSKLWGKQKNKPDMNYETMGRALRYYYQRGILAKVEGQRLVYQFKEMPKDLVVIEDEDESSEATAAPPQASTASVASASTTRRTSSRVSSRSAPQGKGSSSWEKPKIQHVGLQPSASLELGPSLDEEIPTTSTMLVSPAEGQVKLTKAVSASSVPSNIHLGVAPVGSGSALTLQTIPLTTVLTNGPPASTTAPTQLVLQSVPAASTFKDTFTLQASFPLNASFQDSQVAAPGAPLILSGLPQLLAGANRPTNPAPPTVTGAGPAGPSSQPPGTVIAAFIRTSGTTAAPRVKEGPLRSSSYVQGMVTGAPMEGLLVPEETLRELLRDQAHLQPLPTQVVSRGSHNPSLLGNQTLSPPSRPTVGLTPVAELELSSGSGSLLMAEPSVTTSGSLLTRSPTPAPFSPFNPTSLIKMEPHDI
In short: as §1

ELK4 = target: T3, ELK4 (Homo sapiens, UniProt P28324-2 1-405); settings: protein: recombinant; tags: N-terminal GST; dsDNA, one strand shown
T3 sequence: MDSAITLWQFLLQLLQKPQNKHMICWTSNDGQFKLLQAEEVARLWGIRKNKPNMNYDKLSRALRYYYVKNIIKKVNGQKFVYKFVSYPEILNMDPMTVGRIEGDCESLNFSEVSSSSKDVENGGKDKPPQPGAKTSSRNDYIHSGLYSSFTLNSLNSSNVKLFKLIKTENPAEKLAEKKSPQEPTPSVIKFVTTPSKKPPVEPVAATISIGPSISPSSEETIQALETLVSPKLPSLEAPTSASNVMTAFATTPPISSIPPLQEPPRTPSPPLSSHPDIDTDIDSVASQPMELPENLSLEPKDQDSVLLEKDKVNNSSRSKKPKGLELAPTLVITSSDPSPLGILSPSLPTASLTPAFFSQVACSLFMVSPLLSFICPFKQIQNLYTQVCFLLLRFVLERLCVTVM
In short: as §1

ETV2 = target: T4, ETV2 (Homo sapiens, UniProt O00321 1-342); settings: protein: recombinant; tags: N-terminal GST; dsDNA, one strand shown
T4 sequence: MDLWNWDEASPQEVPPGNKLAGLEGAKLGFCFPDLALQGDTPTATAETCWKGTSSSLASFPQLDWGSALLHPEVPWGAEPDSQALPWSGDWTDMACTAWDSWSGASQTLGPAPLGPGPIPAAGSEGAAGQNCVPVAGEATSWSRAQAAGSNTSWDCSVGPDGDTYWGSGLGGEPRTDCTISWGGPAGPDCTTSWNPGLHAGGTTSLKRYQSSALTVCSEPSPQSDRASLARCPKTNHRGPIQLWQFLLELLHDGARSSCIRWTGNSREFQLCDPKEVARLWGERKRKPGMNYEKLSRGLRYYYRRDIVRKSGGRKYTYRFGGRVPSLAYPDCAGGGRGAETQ
In short: as §1

ELF3 = target: T5, ELF3 (Homo sapiens, UniProt P78545 1-371); settings: protein: recombinant; tags: N-terminal GST; dsDNA, one strand shown
T5 sequence: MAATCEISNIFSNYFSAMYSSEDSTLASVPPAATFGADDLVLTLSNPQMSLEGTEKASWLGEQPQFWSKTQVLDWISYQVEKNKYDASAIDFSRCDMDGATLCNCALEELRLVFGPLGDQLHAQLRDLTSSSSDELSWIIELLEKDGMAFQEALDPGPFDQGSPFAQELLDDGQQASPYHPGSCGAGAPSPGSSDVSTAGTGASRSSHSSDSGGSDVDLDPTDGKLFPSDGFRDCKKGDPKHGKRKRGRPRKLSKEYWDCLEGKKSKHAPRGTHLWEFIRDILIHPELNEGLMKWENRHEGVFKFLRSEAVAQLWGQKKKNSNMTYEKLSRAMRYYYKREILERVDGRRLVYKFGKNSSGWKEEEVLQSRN
In short: as §1

CRX = CRX (Homo sapiens, UniProt O43186 1-299); settings: protein: recombinant; tags: N-terminal GST; dsDNA, one strand shown
Chain of CRX (O43186 whole entry): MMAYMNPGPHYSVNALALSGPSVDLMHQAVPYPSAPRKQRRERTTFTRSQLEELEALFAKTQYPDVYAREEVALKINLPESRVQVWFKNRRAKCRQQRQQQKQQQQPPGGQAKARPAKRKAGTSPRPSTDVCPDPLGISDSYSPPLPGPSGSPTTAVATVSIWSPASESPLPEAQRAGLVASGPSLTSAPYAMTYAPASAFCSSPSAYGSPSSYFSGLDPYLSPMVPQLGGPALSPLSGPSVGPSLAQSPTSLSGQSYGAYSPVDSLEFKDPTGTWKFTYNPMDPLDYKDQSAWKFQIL
In short: as §1

ETV1 = ETV1 (Homo sapiens, UniProt P50549 1-477); settings: protein: recombinant; tags: N-terminal GST; dsDNA, one strand shown
Chain of ETV1 (P50549 whole entry): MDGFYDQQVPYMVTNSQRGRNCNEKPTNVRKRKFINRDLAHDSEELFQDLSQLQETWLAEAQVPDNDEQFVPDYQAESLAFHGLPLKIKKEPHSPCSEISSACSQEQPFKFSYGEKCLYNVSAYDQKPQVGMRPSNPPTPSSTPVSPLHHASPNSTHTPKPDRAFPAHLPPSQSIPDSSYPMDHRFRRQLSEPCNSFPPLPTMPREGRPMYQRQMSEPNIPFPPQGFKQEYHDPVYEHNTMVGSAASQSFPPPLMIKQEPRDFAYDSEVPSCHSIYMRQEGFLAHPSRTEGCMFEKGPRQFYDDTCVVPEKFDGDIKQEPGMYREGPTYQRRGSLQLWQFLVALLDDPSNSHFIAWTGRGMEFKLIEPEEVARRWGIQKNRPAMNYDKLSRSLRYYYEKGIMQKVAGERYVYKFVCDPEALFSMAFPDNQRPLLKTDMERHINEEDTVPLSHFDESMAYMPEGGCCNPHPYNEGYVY
In short: as §1

Sequence: AATCTT
- binding signal (FEV): 1.29 fold enrichment (6-mer frequency, TF over GST control)
- binding signal (ETV5): 1.35 fold enrichment (6-mer frequency, TF over GST control)
- binding signal (HSF1): 2.17 fold enrichment (6-mer frequency, TF over GST control)
- binding signal (SPIC): 1.38 fold enrichment (6-mer frequency, TF over GST control)
- binding signal (ELF4): 1.31 fold enrichment (6-mer frequency, TF over GST control)
- binding signal (ELK4): 1.36 fold enrichment (6-mer frequency, TF over GST control)
- binding signal (ETV2): 1.38 fold enrichment (6-mer frequency, TF over GST control)
- binding signal (ELF3): 1.4 fold enrichment (6-mer frequency, TF over GST control)
- binding signal (CRX): 2.54 fold enrichment (6-mer frequency, TF over GST control)
- binding signal (ETV1): 1.39 fold enrichment (6-mer frequency, TF over GST control)
